# According to article PMC6212833:
# Screen size: about 2,000 compounds; about 15 (0.8%) showed an effect of 50% or more. The full list was thinned out, with strong results kept by preference. *1 amine or outer side, *2 acyl side, *3 side chain or, on linkers, in order; H or OH if unused. Where a SMILES comes first, the peptide text is derived from it. Bridges are numbered along the chain shown (N, C = ends). X1 = O=C(CCC[*:2])[*:1]
# Tested on: Balamuthia mandrillaris (ATCC PRA-291) trophozoites, axenic culture
# Test: primary screen, percent inhibition; higher = more effect of the substance;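 also: 0% = vehicle wells and 100% = lysate wells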
# Settings: 20 µM
# Method: Screening of a clinically approved library of compounds, compiled by the Small Molecule Discovery Center (SMDC) at the UCSF, was completed at 20 µM in 0.2% DMSO. All 2,177 drugs in the library were stored as 10 mM stocks dissolved in 100% DMSO (Sigma-Aldrich) at −20°C. B. mandrillaris amoebae were resuspended in axenic medium and distributed into opaque 384-well plates (Corning) at a density of 3,000 amoebae per well using a BioMek NX liquid handler. Negative-control wells were treated with vehicle only (0.2% DMSO in axenic medium), and positive-control wells simulating total destruction of amoebae were seeded with amoeba lysate generated by 3 consecutive freeze-thaw cycles. Following 72 h of incubation, 30 µl of CellTiter Glo reagent (CTG; Promega) was added to each well. The luminescence was measured with a Promega GloMax-Multi+ plate reader at 2, 4, and 8 h after CTG addition. […] The B-score, representing a plate-based statistical approach for correcting row, column, and edge effects, was also calculated for each compound in the library (75).
row,Compound,% Inhibition
1,C=Cc1c(C)c2[n]3c1C=C1C(C)=C(CC)C4=[N+]1[Cu]31[n]3c(c(C)c(C(=O)O)c3=C(CC(=O)O)C3=[N+]1C(=C2)C(C)C3CCC(=O)O)=C4 (centres unmarked),-2.1%
2,CN1C2C[C@@H](OC(=O)[C@H](CO)c3ccccc3)CC1[C@@H]1O[C@H]21,0.52%
3,CO/N=C(\C(=O)N[C@@H]1C(=O)N2C(C(=O)O)=C(CSc3nc(=O)c(=O)[nH]n3C)CS[C@@H]12)c1csc(N)n1,13.4%
4,CN/C(=C\[N+](=O)[O-])NCCSCc1ccc(CN(C)C)o1,68.1%
5,CC[C@H]1OC(=O)[C@H](C)[C@@H](O[C@H]2C[C@@](C)(OC)[C@@H](O)[C@H](C)O2)[C@H](C)[C@@H](O[C@@H]2O[C@H](C)C[C@H](N(C)C)[C@H]2O)[C@](C)(O)C[C@@H](C)C(=O)[C@H](C)[C@@H](O)[C@]1(C)O [129937-L7],19.9%
6,CN(C)c1ccc(C(=C2C=CC(=[N+](C)C)C=C2)c2ccc(N(C)C)cc2)cc1,61.7%
7,CC[C@H](C)[C@@H]1NC(=O)[C@H](Cc2ccc(OC)cc2)NC(=O)CCCSC[C@@H](C(=O)N2CCC[C@H]2C(=O)N[C@@H](CC(C)C)C(=O)NCC(N)=O)NC(=O)[C@H](CC(N)=O)NC(=O)[C@H](CCC(N)=O)NC1=O (Y(Me)IQNCPLG-NH2; linker N-5 via X1),9.07%
8,CC[C@H]1OC(=O)[C@H](C)[C@@H](O[C@H]2C[C@@](C)(OC)[C@@H](O)[C@H](C)O2)[C@H](C)[C@@H](O[C@@H]2O[C@H](C)C[C@H](N(C)C)[C@H]2O)[C@](C)(O)C[C@@H](C)CN(C)[C@H](C)[C@@H](O)[C@]1(C)O,23.9%
9,Cc1cc(-c2ccc(/N=N/c3ccc4c(S(=O)(=O)O)cc(S(=O)(=O)O)c(N)c4c3O)c(C)c2)ccc1/N=N/c1ccc2c(S(=O)(=O)O)cc(S(=O)(=O)O)c(N)c2c1O,73.9%
10,CC[C@H](NC(C)C)[C@H](O)c1ccc(O)c2nc(O)ccc12,6.56%
11,COCCCOc1cc(C[C@@H](C[C@H](N)[C@@H](O)C[C@H](C(=O)NCC(C)(C)C(N)=O)C(C)C)C(C)C)ccc1OC,-4.92%
12,CCN1CCN(C(=O)N[C@@H](C(=O)N[C@@H]2C(=O)N3C(C(=O)O)=C(CSc4nnnn4C)CS[C@H]23)c2ccc(O)cc2)C(=O)C1=O,19.8%
13,CCN(CC)CCNC(=O)c1c(C)[nH]c(/C=C2\C(=O)Nc3ccc(F)cc32)c1C,6.48%
14,C[C@@H]1O[C@@H](O[C@H]2C[C@@H](O)[C@]3(CO)[C@H]4[C@H](O)C[C@]5(C)[C@@H](C6=CC(=O)OC6)CC[C@]5(O)[C@@H]4CC[C@]3(O)C2)[C@H](O)[C@H](O)[C@H]1O,10.8%
15,COc1cc(N)c(Cl)cc1C(=O)N[C@H]1CCN(CCCOc2ccc(F)cc2)C[C@H]1OC,9.62%
16,CN1CCN(C(=O)O[C@H]2c3nccnc3C(=O)N2c2ccc(Cl)cn2)CC1,9.05%
17,Clc1ccc(CSC(Cn2ccnc2)c2ccc(Cl)cc2Cl)cc1 (centres unmarked),15.3%
18,CC(=O)OCC(=O)[C@@]1(O)CC[C@H]2[C@@H]3CCC4=CC(=O)CC[C@]4(C)[C@@]3(F)[C@@H](O)C[C@@]21C,17.7%
19,CC(=O)N[C@@H](CS)C(=O)O [129971-L5],0.0866%
20,COc1ccc2c(c1)N(C[C@H](C)CN(C)C)c1ccccc1S2,2.52%
